Results: PubChem BioAssay
Several values for one entry are separate records, joined by “and”; a condition that tells them apart may be missing. Equal entries are not always repeated. Activity calls are given as the source filed them.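 Rule for the calls, unless noted: active = at least 20% inhibition of 6-phosphogluconate dehydrogenase activity; inactive = the rest.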

Tests used:
[1] = molecular target: 6-phosphogluconate dehydrogenase, decarboxylating (Homo sapiens) (UniProt P52209); test: inhibition of human phosphogluconate dehydrogenase – biochemical, recombinant enzyme, NADPH absorbance, primary screen (AID 1159550); conditions: recombinant 6PGD, NADPH absorbance 341 nm; at 10 µM; stronger effect = higher value
[2] = EMT-state selective cytotoxicity in co-culture – imaging, PC-3E GFP, TEM4-18 mCherry, primary screen (AID 1345086;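 active = compounds killing one labelled cell type while sparing the other, by normalised counts and ratio limits, not self-fluorescent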;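 for all read-outs here: cells exposed to compound for 72 h before imaging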;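 for red/green cell ratio (normalised): normalised mesenchymal count divided by normalised epithelial count so high means epithelial killing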); conditions: PC-3E GFP / TEM4-18 mCherry co-culture, imaging cell counts, at 1 µM; for red/green cell ratio (normalised): actives lie on both sides, counts scaled to control wells, 1 = unselective
[3] = molecular target: Mitogen-activated protein kinase 7 (Homo sapiens) (UniProt Q13164); test: Gal4-ERK5 driven luciferase induction – cell-based, HTS, primary screen (AID 1508626;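 active = luciferase signal above three times the same-plate solvent-only control wells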;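 note: luciferase driven by Gal4-ERK5 fusion binding five Gal4 sites before minimal TATA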); conditions: HeLa Gal4-ERK5 transactivation, 18 h, at 5 µM, stronger effect = higher value
[4] = measured here: epithelial PC-3E GFP cell survival
[5] = measured here: mesenchymal TEM4-18 mCherry cell survival

Chain of 6-phosphogluconate dehydrogenase, decarboxylating (Homo sapiens) (P52209 whole entry, looked up): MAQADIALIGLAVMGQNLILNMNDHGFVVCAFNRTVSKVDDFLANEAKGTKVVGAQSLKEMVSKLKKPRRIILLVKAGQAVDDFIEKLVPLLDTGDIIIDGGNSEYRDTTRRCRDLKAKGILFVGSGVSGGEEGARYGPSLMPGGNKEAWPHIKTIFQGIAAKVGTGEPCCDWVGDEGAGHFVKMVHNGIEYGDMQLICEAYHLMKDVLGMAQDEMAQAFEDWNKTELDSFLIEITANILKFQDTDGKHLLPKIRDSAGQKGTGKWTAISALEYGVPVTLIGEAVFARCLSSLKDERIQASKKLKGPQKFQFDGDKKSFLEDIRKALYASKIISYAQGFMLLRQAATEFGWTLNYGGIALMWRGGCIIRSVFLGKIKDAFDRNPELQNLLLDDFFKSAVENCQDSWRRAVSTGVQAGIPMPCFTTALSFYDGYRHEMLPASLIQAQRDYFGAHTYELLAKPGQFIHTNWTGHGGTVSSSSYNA
Chain of Mitogen-activated protein kinase 7 (Homo sapiens) (Q13164 whole entry, looked up, the tested form may be a part): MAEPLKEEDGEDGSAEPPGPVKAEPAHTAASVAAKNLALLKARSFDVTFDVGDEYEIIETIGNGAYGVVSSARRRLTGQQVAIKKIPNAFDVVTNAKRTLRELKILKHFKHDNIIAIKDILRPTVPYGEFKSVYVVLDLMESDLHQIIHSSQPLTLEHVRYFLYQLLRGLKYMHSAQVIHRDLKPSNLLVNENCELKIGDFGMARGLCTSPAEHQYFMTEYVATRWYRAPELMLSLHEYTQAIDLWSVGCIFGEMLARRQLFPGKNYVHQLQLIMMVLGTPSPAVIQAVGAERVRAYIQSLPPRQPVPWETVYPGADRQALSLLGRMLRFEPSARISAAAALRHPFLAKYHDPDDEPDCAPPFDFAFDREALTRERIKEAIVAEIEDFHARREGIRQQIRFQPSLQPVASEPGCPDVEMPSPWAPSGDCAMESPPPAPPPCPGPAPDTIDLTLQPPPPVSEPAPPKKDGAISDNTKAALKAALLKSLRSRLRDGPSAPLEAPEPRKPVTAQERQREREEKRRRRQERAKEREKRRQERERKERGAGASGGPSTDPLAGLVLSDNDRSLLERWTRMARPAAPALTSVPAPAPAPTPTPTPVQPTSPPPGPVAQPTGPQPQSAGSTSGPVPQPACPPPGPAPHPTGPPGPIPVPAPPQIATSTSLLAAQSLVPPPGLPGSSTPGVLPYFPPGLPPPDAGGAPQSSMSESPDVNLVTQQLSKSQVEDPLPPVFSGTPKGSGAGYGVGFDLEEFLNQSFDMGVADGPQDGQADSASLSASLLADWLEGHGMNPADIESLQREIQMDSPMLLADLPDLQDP

Structure (SMILES)	inhibition [1]	red/green cell ratio (normalised) [2]	normalised cell number [2, 4]	normalised cell number [2, 5]	luciferase signal [3]
Cc1cc(O)cc(O)c1C(=O)O	-6.2% (inactive)	0.81 (inactive)	1.09	0.88	124 AU (inactive)
C=C(C)C1CC=C(CO)CC1 (stereo not given)	1.85% (inactive)	1.04 (inactive)	0.95	0.99	68 AU (inactive)
C=C(C)[C@H]1COc2cc3oc(=O)ccc3cc2O1	5.71% (inactive)	0.95 (inactive)	1.17	1.11	44 AU (inactive)
CC(=O)Oc1cc(-c2coc3cc(OC(C)=O)c(OC(C)=O)c(OC(C)=O)c3c2=O)cc(OC(C)=O)c1OC(C)=O	-14.8% (inactive)	0.88 (inactive)	1.23	1.08	36 AU (inactive)
NC(C(=O)O)C(O)C(=O)O (stereo not given)	17.7% (inactive)	1.01 (inactive)	1.05	1.06	260 AU (active)
CC(C)=CCc1c2c(c3occ(-c4ccc(O)cc4)c(=O)c3c1O)C=CC(C)(C)O2	8.7% (inactive)	1.02 (inactive)	1.04	1.06	392 AU (active)
CC(C)=CC1C(CO)C1(C)C (stereo not given)	2.26% (inactive)	0.97 (inactive)	0.97	0.94	68 AU (inactive)
CC(CCC(=O)O)[C@H]1CCC2C3CC[C@@H]4CC(=O)CC[C@]4(C)C3C=C[C@@]21C (stereo not given in full)	12.1% (inactive)	0.9 (inactive)	1	0.9	28 AU (inactive)
COc1c(-c2coc3cc4c(cc3c2=O)CC(OC(C)=O)C(C)(C)O4)ccc2c1C=CC(C)(C)O2 (stereo not given)	13.9% (inactive)	0.78 (inactive)	1.02	0.8	56 AU (inactive)
CC(=O)Oc1ccc2c(c1OC(C)=O)OCC1(O)Cc3c(cc(OC(C)=O)c(OC(C)=O)c3OC(C)=O)C21 (stereo not given)	18.4% (inactive)	0.84 (inactive)	1.08	0.91	44 AU (inactive)
COC(=O)c1c(C)cc(OC(=O)c2c(C)cc(O)c(C=O)c2O)c(C)c1O	1.13% (inactive)	0.78 (inactive)	1.24	0.97	12 AU (inactive)
COc1ccc(-c2coc3c(O)c(OC)ccc3c2=O)cc1	11.6% (inactive)	0.97 (inactive)	1.1	1.06	100 AU (inactive)
CCc1ccc2c(O)c3c(cc2c1C(=O)OC)C(=O)c1c(O)ccc(O)c1C3=O	-5.67% (inactive)	0.83 (inactive)	1.11	0.92	44 AU (inactive)
C=CC(C1=CC(=O)C(OC)=CC1=O)c1ccc(OC)cc1 (stereo not given)	9.18% (inactive)	0.93 (inactive)	1.1	1.03	36 AU (inactive)
COc1ccc(-c2c(O)c3c(OC)c4c(cc3oc2=O)OC(C)(C)C=C4)cc1	11.4% (inactive)	0.9 (inactive)	1.02	0.92	88 AU (inactive)
CCCCCC1C(=O)CCC1CC(=O)O (stereo not given)	-5.33% (inactive)	0.91 (inactive)	0.07	0.07	56 AU (inactive)
C=C1CCC(C2CC(=O)OC2=O)C(=O)CCC2C1CC2(C)C (stereo not given)	13.1% (inactive)	0.84 (inactive)	1.27	1.06	144 AU (inactive)
COc1ccc2c(c1)O[C@@H]1COc3cc(OC)c(OC)cc3[C@@H]1C2=O	-2.95% (inactive)	0.88 (inactive)	0.9	0.79	68 AU (inactive)
O=C(O)C1(O)C[C@@H](O)C(O)[C@H](O)C1 (stereo not given in full)	5.01% (inactive)	0.8 (inactive)	1.27	1.02	12 AU (inactive)
COc1ccc2c(c1OC)OC[C@@H](c1ccc(OC)c(OC)c1OC)C2	-2.69% (inactive)	0.93 (inactive)	0.93	0.86	96 AU (inactive)

Structure (SMILES)	inhibition [1]	red/green cell ratio (normalised) [2]	normalised cell number [2, 4]	normalised cell number [2, 5]	luciferase signal [3]
COc1cc(O)c2c(=O)cc(C)oc2c1CC=C(C)C	12.4% (inactive)	1.22 (inactive)	0.96	1.17	36 AU (inactive)
O=C(O)CCCN1C(=O)c2cccc3cccc(c23)C1=O	-3.59% (inactive)	0.82 (inactive)	1.29	1.06	48 AU (inactive)
COc1cccc(O)c1O	-0.395% (inactive)	0.97 (inactive)	0.99	0.96	52 AU (inactive)
CC1(C)CC2C1CCC1(C)OC1CCC2(C)O (stereo not given)	19.1% (inactive)	1.05 (inactive)	0.98	1.02	620 AU (active)
O=C(O)c1cc2cc(Cl)ccc2[nH]1	-0.282% (inactive)	1 (inactive)	1.21	1.21	52 AU (inactive)
C=C1C(N)CC2CC1C2(C)C (stereo not given)	16.7% (inactive)	1.05 (inactive)	1.09	1.15	60 AU (inactive)
CC(C)=CCc1c(O)cc2oc(C)cc(=O)c2c1O	8.51% (inactive)	0.93 (inactive)	1.18	1.1	52 AU (inactive)
C#CCCCCCCCCCCCC(O)CC(O)COC(C)=O (stereo not given)	8.03% (inactive)	0.83 (inactive)	1.1	0.91	60 AU (inactive)
COc1ccc([C@H]2Oc3cc(OC)cc(OC)c3C[C@H]2O)cc1	-0.838% (inactive)	0.79 (inactive)	1.04	0.82	84 AU (inactive)
COc1ccc2c(C)cc(=O)oc2c1	13.6% (inactive)	1.03 (inactive)	1.13	1.16	60 AU (inactive)
CC(C)c1c(O)c(-c2cc3c(c(C(C)C)c2O)CCC2C(C)(C)CCC[C@]32C)cc2c1CCC1C(C)(C)CCC[C@]21C (stereo not given in full)	-2.25% (inactive)	1 (inactive)	1.03	1.03	40 AU (inactive)
O=C(O)C1=C[C@@H](O)[C@@H](O)[C@H](O)C1	9.48% (inactive)	1.05 (inactive)	0.91	0.95	88 AU (inactive)
COc1cc(C)c(C(=O)Oc2cc(C)c(C(=O)O)c(O)c2C)c(OC)c1C	17.4% (inactive)	1.11 (inactive)	0.88	0.98	92 AU (inactive)
COc1c(O)cccc1O	-5.16% (inactive)	0.77 (inactive)	0.96	0.74	76 AU (inactive)
CC(=O)O[C@@H]1CC[C@@]2(C)C(C[C@@H](OC(C)=O)[C@@]3(C)C4=CC(=O)O[C@@H](c5ccoc5)[C@]4(C)CCC23)C1(C)C (stereo not given in full)	-14.7% (inactive)	0.98 (inactive)	1.08	1.06	56 AU (inactive)
COc1ccc2c(c1)OC[C@@H](Cc1ccc(OC)c(OC)c1)[C@@H]2O	11.8% (inactive)	0.93 (inactive)	0.92	0.85	68 AU (inactive)
Cc1cc(O)cc(=O)o1	18.1% (inactive)	0.97 (inactive)	1.03	1.01	52 AU (inactive)
COc1cc(-c2coc3cc(O[C@@H]4O[C@H](CO)[C@@H](O)[C@H](O)[C@H]4O)c(OC)c(O)c3c2=O)cc(O)c1OC	-0.763% (inactive)	0.96 (inactive)	0.99	0.95	68 AU (inactive)
COC1=CC(=O)C(C(=O)c2ccccc2)=CC1=O	-0.278% (inactive)	1.01 (inactive)	1.01	1.03	72 AU (inactive)
COC(=O)c1c(C)cc(O)cc1O	7.84% (inactive)	1.06 (inactive)	0.91	0.97	36 AU (inactive)

Structure (SMILES)	inhibition [1]	red/green cell ratio (normalised) [2]	normalised cell number [2, 4]	normalised cell number [2, 5]	luciferase signal [3]
C=C1C(=O)O[C@@H]2C[C@@]3(C)CCC[C@H](C)C3=C[C@H]12	8.8% (inactive)	1.12 (inactive)	0.81	0.9	84 AU (inactive)
C#CCCCCCCCCCCCC(O)CC(O)CO (stereo not given)	6.35% (inactive)	0.88 (inactive)	0.94	0.82	52 AU (inactive)
CC1=CCc2c(cc3oc(C)cc(=O)c3c2O)OC1	0.892% (inactive)	1.1 (inactive)	1.02	1.12	16 AU (inactive)
COc1cc(OC)c2c(=O)c(-c3ccc4c(c3)OCO4)coc2c1	7.77% (inactive)	1.06 (inactive)	1.13	1.2	92 AU (inactive)
CCOC(=O)c1c(C)cc(O)c(C=O)c1O	-5.47% (inactive)	0.95 (inactive)	0.99	0.94	56 AU (inactive)
COc1ccc2c(c1)OC/C(=C\c1ccc(OC)c(O)c1)C2=O	-46% (inactive)	0.99 (inactive)	0.74	0.74	88 AU (inactive)
Nc1nc2ncc(=O)[nH]c2c(=O)[nH]1	-1.84% (inactive)	1.01 (inactive)	1.17	1.18	56 AU (inactive)
CC(=O)O[C@@H]1CC2C(C)(C)[C@H](O)CC[C@]2(C)C2CC[C@@]3(C)[C@H](c4ccoc4)OC(=O)C4OC43[C@@]21C (stereo not given in full)	-1.03% (inactive) and -1.39% (inactive)	1.03 (inactive)	1.03	1.06	36 AU (inactive)
C=CC(C1=CC(=O)C(OC)=CC1=O)c1ccccc1 (stereo not given)	-2.35% (inactive)	1.14 (inactive)	0.95	1.08	60 AU (inactive)
CCOc1ccc(C(=O)c2ccc(O)c(O)c2O)cc1	-12.8% (inactive)	0.88 (inactive)	0.99	0.87	104 AU (inactive)
COc1ccc2c(=O)c(CC(=O)O)coc2c1	-1.05% (inactive)	0.91 (inactive)	0.98	0.89	60 AU (inactive)
CC(=O)OC1CCC23CC1(C)CCC2C(C)(C)CC3OC(C)=O (stereo not given)	-1.38% (inactive)	1.04 (inactive)	1.07	1.11	80 AU (inactive)
COc1ccc2c(c1)OCC(Cc1ccc(OC)c(OC(C)=O)c1)C2=O (stereo not given)	2.88% (inactive)	0.86 (inactive)	0.47	0.4	80 AU (inactive)
COc1ccc(-c2oc3ccccc3c(=O)c2O)cc1OC	8.6% (inactive)	0.86 (inactive)	1.06	0.91	52 AU (inactive)
C=C[C@@](C)(O)CCC1C(=C)C[C@H](O)C2C(C)(C)CCCC12C (stereo not given in full)	15.2% (inactive)	0.87 (inactive)	1.07	0.93	64 AU (inactive)
COC1(C)CCC2OC2(C)CCC2C1CC2(C)C (stereo not given)	10.7% (inactive)	1.21 (inactive)	0.76	0.91	80 AU (inactive)
COc1c2ccccc2nc2occc12	7.87% (inactive)	1.02 (inactive)	1.03	1.05	40 AU (inactive)
COc1ccc2c(c1)OCc1c-2oc2cc(OC)ccc12	2.98% (inactive)	0.82 (inactive)	1.14	0.93	96 AU (inactive)
COc1ccc2c(c1)OC1(O)COc3cc(OC)c(OC)cc3C1=C2 (stereo not given)	-7.74% (inactive)	1.07 (inactive)	1.01	1.09	108 AU (inactive)
